{"source": "PubChem BioAssay AID493185", "about": "(National Center for Advancing Translational Sciences (NCATS), 2011)", "assay": "Counterscreen for Identifying a Potential Treatment of Ataxia-Telangiectasia: Hit Validation", "procedure,_shortened": "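Without cells, compounds at up to 76.7 uM final were combined with premixed anti-pKAP1/anti-KAP1 AlphaLISA bead reagents, protease inhibitors and lysis buffer; signal read after 6 hr at 25C to flag assay-platform artifacts.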", "note": "Active and inactive are the calls of the source. A call without a number means that no potency is given here. The call rests on the fitted dose curve; in most records, active means well fitted activation curve with a large enough effect; inconclusive means small, poorly fitted or top-dose-only effect; inactive means no such curve, though single readings can be large or run the other way."}
{"smiles": "CCC12CN(C(=O)c3ccc([N+](=O)[O-])cc3)CC(CC)(CN(C(=O)c3ccc([N+](=O)[O-])cc3)C1)C2=O", "values": [{"measurement": "Potency", "value": "inactive"}]}
{"smiles": "CC(C)NC(=O)c1ccc(COc2ccc(C(C)(C)C)cc2)o1", "values": [{"measurement": "Potency", "value": "inactive"}]}
{"smiles": "CCN(CC)c1ccc2c(Cl)c(Br)c(=O)oc2c1", "values": [{"measurement": "Potency", "value": "inactive"}]}
{"smiles": "O=C(O)CCCN1C(=O)/C(=C/C=C/c2ccco2)SC1=S", "values": [{"measurement": "Potency", "value": "inactive"}]}
{"smiles": "CC(C)CN(CC(C)C)C(=O)c1cc2c(=O)n3ccccc3nc2s1", "values": [{"measurement": "Potency", "value": "inactive"}]}
{"smiles": "CCn1c(SCc2cccc(F)c2)nnc1-c1ccncc1", "values": [{"measurement": "Potency", "value": "inactive"}]}
{"smiles": "COc1ccccc1-n1c(SCC(N)=O)nc2sc3c(c2c1=O)CCC3", "values": [{"measurement": "Potency", "value": "inactive"}]}
{"smiles": "CC(C)Nc1nc(Oc2ccc(=O)n(-c3ccccc3)n2)nc(N(C)C)n1", "values": [{"measurement": "Potency", "value": "inactive"}]}
{"smiles": "CC(C)C1CC(CCN)(c2ccccc2)CCO1", "note": "(stereo unspecified)", "values": [{"measurement": "Potency", "value": "inactive"}]}
{"smiles": "CCCc1ccc(S(=O)(=O)Nc2ccc(C)c(NS(C)(=O)=O)c2)cc1", "values": [{"measurement": "Potency", "value": "inactive"}]}
{"smiles": "O=C(CN1C(=O)c2cccc([N+](=O)[O-])c2C1=O)NCc1ccccc1", "values": [{"measurement": "Potency", "value": "inactive"}]}
